In all, about 360,000 compounds went through this assay and about 7,300 (2%) were called active. The entries come from a sample that favours actives as a whole. Unmarked numbers belong to inactive results. No stated cut-off is given here; in the data, active means inhibition above about 50%; inactive means the rest.

This test can be described thus: inhibitors of TWEAK-Fn14 signaling, primary screen, luciferase reporter cells, uHTS (AID 1159606). Particulars: TWEAK-stimulated Fn14 reporter cells, luciferase luminescence, 8 h; at 10 µM; active compounds read high. In general terms: A reporter such as luciferase makes a cellular process visible.
What is called inhibition is the relative decrease from the control value, in per cent. For the compound `C=CCNc1nc(N)c(C(=C(C#N)C#N)c2ccccc2)s1`, the inhibition was 17.7%. For `CCCc1ccc(OCCNC(=O)c2ccccc2Br)cc1` the value was -12.5%; for `COc1ccc(C(=O)Nc2cc(S(=O)(=O)N3CCCC3)ccc2Cl)cc1`, -16%.

Consider `NS(=O)(=O)c1ccc(NC(=O)COC(=O)c2c3c(nc4ccccc24)/C(=C\c2ccc4c(c2)OCO4)CCC3)cc1`, for which the inhibition is 55.8% (active). For `CC(=NCc1ccco1)c1c(C(F)(F)F)[nH]n(-c2nc3ccccc3s2)c1=O`, the inhibition was 75.8% (active).

In the case of `CCN(c1ccccc1)S(=O)(=O)c1cc2c(cc1C)n(C)c(=O)c(=O)n2C`, the inhibition was -4.66%.

Regarding `Cc1nc2ccccc2c(=O)n1NC(=O)c1ccc(Cl)c([N+](=O)[O-])c1`, the inhibition is 32.6%. With `O=C(O)c1cc(S(=O)(=O)N(Cc2ccccc2)c2cccc(C(F)(F)F)c2)ccc1Cl` the figure was 9.03%; with `COc1ccc(C2CC(c3cccc(OC)c3)=NN2c2ccc(S(N)(=O)=O)cc2)cc1` (stereo unspecified), -3.98%.

For the compound `CCCNC(=O)c1c(Cl)cnn1-c1ccc(C)cc1`, the inhibition was -19.4%. With `O=C(CSc1cccc[n+]1[O-])c1ccc(-c2ccccc2)cc1` the figure was 2.59%; with `Fc1ccc2nc(-c3ccccc3)nc(SCc3nnc(-c4ccccc4)o3)c2c1`, 1.42%; with `COc1cc2c(cc1OC)/C(=C/C(=O)c1ccc(NC(C)=O)cc1)NCC2`, -11.2%.

In the case of `O=C(O)c1ccc(N/N=C/c2ccc3ncccc3c2)cc1`, the inhibition was 95.2% (active). With `FC(F)(F)C1CCCN(c2nsc3ccccc23)C1` (stereo unspecified) the figure was 7.5%; with `CCOC(=O)c1cc(-c2sc(NC(=O)c3ccccc3)nc2C)n(CCO)n1`, -0.09%; with `O=C(Nc1c(Br)cc2c(c1Br)Cc1cc([N+](=O)[O-])ccc1-2)C(Cl)Cl`, -30.1%.

On to `O=C(C1CCCO1)N1CCN(C(=O)C23CC4CC(CC(C4)C2)C3)CC1` (stereo unspecified), for which the inhibition is -24%. For `Nc1ccc(S(=O)(=O)Nc2nccc(/C=C/c3ccc(Br)s3)n2)cc1` the value was -5.92%; for `O=S1(=O)CCOC[C@H](CC2CCCCC2)N1Cc1ccc(F)cc1`, 3.84%; for `CCCc1cc(C(=O)Nc2ccc(Cl)cn2)cs1`, 58.8% (active). As to `Cc1cc(Br)ccc1NC(=O)c1sc2ncn(CC(=O)N3CCN(c4ccccn4)CC3)c(=O)c2c1C`, the inhibition is 9.08%. With `COC(=O)CCNc1ccc2c(c1)OCCO2` the figure was 93.8% (active); with `CC(C)=CC(=O)Nc1nnc(-c2ccc(F)cc2)s1`, -55.7%.

Turning to `COc1ccc(NC(=O)CN(C)C(=O)/C=C/c2cn(Cc3ccccc3)nc2-c2cccnc2)cc1`, the inhibition is -11.2%. For the compound `Cc1ccc(-c2cn3cc(C)ccc3n2)cc1`, the inhibition is 105% (active). For `CN(C)S(=O)(=O)c1ccc(Oc2ccc(S(=O)(=O)N(C)C)cc2)cc1` the value was 6.23%; for `Cc1ccc(-c2csc(NC(=O)C3=COCCO3)n2)cc1C`, 1.4%; for `COc1ccc(-c2cc(C(F)(F)F)nc(S(C)(=O)=O)n2)cc1OC`, 76.2% (active). Consider `O=C(CN1C(=O)/C(=C/c2ccccc2F)Sc2ccccc21)NCc1cccnc1`, for which the inhibition was 52.7% (active).

On to `CCN(C(=O)CSc1nnc2ccccn12)C1CCS(=O)(=O)C1` (stereo unspecified), for which the inhibition was 7.23%. For `CCc1ccc2c(c1)NC(=O)C2(C)Cc1ccc(OC(F)(F)F)cc1` (stereo unspecified) the value was 8.25%. On to `C(=C\c1ccccc1)/CSc1nnc(-c2cccnc2)n1Cc1ccco1`, for which the inhibition was -6.4%. With `CC1(C(=O)O)CCN1C(=O)/C=C/c1ccccc1` (stereo unspecified) the figure was 4.71%; with `CCOC(=O)c1cc(C)sc1NC(=O)C1CCC1`, 13.5%. As for `Cc1cccc(NC(=S)N2CCC(C(=O)c3ccc(F)cc3)CC2)c1`, the inhibition was -7.96%. With `CC(NS(=O)(=O)c1ccc(Cl)cc1)C(=O)Nc1ccc2c(c1)OCCO2` (stereo unspecified) the figure was 32.7%; with `NC(=O)C1CC(=O)N(c2ccc(OCC(=O)NCc3ccccc3)cc2)C1` (stereo unspecified), 32.7%. For `O=C(O)CCn1c(O)c(C=C2N=c3ccccc3=N2)sc1=S` the value was 90.8% (active); for `CCCCN1Cc2c(nc3cc(-c4ccccc4)[nH]n3c2=O)C1=O`, 1.25%. With `O=C(c1ccc2c(c1)N(Cc1ccc(F)cc1)C(=O)CS2)N1CCOCC1` the figure was -16.2%. Turning to `Cc1cccc(N2CCN(C(=O)COCc3cc(-c4ccc5c(c4)OCO5)on3)CC2)c1C`, the inhibition is -13.9%. In the case of `COCCn1c(N)c(NCc2ccccc2)c(=O)[nH]c1=O`, the inhibition was -0.79%. For `COc1ccccc1OCCNc1cc(N2CCOCC2)ccc1[N+](=O)[O-]` the value was -47.4%; for `N#Cc1ccc(OCC(=O)Nc2nc(-c3ccccn3)cs2)cc1`, -7.26%.

`Cc1ccc2cc(C)c(N3CCN(c4ccc(F)cc4)CC3)nc2c1`: the inhibition is 8.39%. For `Cc1ncoc1C(=O)N1CCCC(C(=O)c2ccc3c4c(cccc24)CC3)C1` (stereo unspecified) the value was -10.9%; for `CN1CCN(S(=O)(=O)c2ccc(N3CCN(S(=O)(=O)c4cccs4)CC3)nc2)CC1`, -14.8%. As to `O=S(=O)(NCC1CCCO1)c1ccc2ccccc2c1` (stereo unspecified), the inhibition is -2.08%.

Turning to `COc1cc(C)c(CN2CCN(C(=O)CCC(=O)c3ccc(C)s3)CC2)cc1OC`, the inhibition was 11.6%. With `CCc1nc2ccc(C(=O)Nc3ccc(OC)c(OC)c3)cn2c1N(C)C(=O)c1cccc(OC)c1` the figure was -18.4%; with `O=C1NC[C@H](Cc2ccc(O)cc2)N(C[C@@H]2CCCN2C[C@H](Cc2ccccc2)N2C[C@H](Cc3ccccc3)N(CC3CCCCC3)C(=O)C2=O)C1=O`, -9.41%. As for `CN(c1ccc2nc3ccccc3c(=O)n2n1)C1CCCCC1`, the inhibition was 105% (active).

Turning to `CC(C)CNC(=O)C1(C)CCCN1C(=O)CSc1ccccc1` (stereo unspecified), the inhibition is 24.6%.

On to `CC1(C(=O)O)CCCN(C(=O)/C=C/c2ccccc2)C1` (stereo unspecified), for which the inhibition was 3.38%.

As for `Cc1ccnc(N2C(=O)c3ccc([N+](=O)[O-])cc3C2=O)c1`, the inhibition is 5.4%.
